# In the library only some 6% were active in any assay of this set; here they are far more common.
# D3 ag: activates the human D3 dopamine receptor | P35462 | D3R DiscoveRx beta-arrestin cells, luminescence, 90 min | max activation, % | 410,000 compounds, 0.58% hits; in the data active means max activation above about 30%
# Target sequence (P35462 whole entry, looked up): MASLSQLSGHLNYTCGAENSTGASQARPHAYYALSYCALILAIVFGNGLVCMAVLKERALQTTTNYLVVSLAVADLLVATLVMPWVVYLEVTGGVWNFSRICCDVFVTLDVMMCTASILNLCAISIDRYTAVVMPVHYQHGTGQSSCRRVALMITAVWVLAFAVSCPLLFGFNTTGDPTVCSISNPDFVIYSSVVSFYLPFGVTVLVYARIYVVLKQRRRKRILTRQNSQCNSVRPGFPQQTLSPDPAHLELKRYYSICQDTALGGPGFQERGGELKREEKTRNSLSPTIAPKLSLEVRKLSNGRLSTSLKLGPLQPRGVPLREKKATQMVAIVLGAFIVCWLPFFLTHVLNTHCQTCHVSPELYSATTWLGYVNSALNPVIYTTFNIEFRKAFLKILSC
#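 Cells at 1500/well, incubated overnight, then treated with pinned compounds (dopamine as control) for 90 min at 37 degrees C. DiscoveRx reagent added for 30 - 60 minutes at room temperature; luminescence read.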
# D1 PAM: human D1 dopamine receptor positive modulation | 360,000 compounds, 0.036% hits | P21728 | potentiation, % at 10 µM | HEK293 TREx D1 cells, calcium flux, dopamine EC20 potentiation | AID 504651; in the data active means potentiation above about 30%
# D3 antag: D3 dopamine receptor (human) antagonism | P35462 | 360,000 compounds, 2.5% hits | D3R cells, DiscoveRx beta-arrestin luminescence, antagonist mode; hits give low values | max response, negative = inhibition, % | AID 652054; in the data active means max response below about -50%; inconclusive means no clear call, values can overlap the other calls
#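 Cells expressing the human receptor were seeded at 1500 cells/well, incubated overnight at 37 degrees C in 5% CO2, then exposed to library compounds with dopamine controls for 90 minutes at 37 degrees C before luminescent detection.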
# D1 antag: blocks dopamine activation of the human D1 receptor | HEK293 TREx D1 cells, calcium flux, dopamine EC80; hits give low values | 360,000 compounds, 3.2% hits | activity change, negative = inhibition, % at 10 µM | P21728 | AID 504652; in the data active means activity change below about -30%
#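 Kinetic fluorescence of a calcium dye serves as the read-out. D1-expressing Hek293 Trex cells, induced overnight at 30 C, are exposed to compound for 180 s before an EC80 dopamine addition, then read 180 s further.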
# D1 ag: agonists of human D1 dopamine receptor. P21728. HEK293 T-REx D1 cells, calcium flux, agonist mode. activation, % at 2 µM. 360,000 compounds, 1% hits; in the data active means activation above about 30%
#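 Inducible HEK293 T-REx D1 cells, force-coupled to calcium signalling, were plated at 4000 cells/well with tetracycline and held overnight at 30 C. After no-wash calcium dye loading, compound-evoked calcium rise over 180 s flagged agonists.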
# Numbers stand for hits; n = inactive; u = inconclusive; x = no result given; ! = not confirmed by another sample.
SMILES,D3 ag,D1 PAM,D3 antag,D1 antag,D1 ag
COc1ccccc1C(=O)Nc1cc2c(cc1N1CCOCC1)n(C)c(=O)n2C,n,n,x,n,n
CCOC(=O)c1cc(OC(=O)c2cc(OC)cc(OC)c2)n(-c2ccccc2)n1,n,n,x,n,n
CN1C(=O)Cc2cc([S+](=O)([O-])N3CCN([S+](=O)([O-])c4c(F)cccc4F)CC3)ccc21,x,n,x,n,n
CCOc1ccccc1NC(=O)C(NS(=O)(=O)c1ccc2c(c1)CCC(=O)N2)c1ccccc1 (configuration not stated),n,n,x,n,n
O=c1c2ccccc2[nH]c(=S)n1CCCN1CCC(Cc2ccccc2)CC1,n,n,-90.1,-31.0,n
Cc1ccc(-c2nc3ccccn3c2Nc2ccc3c(c2)OCO3)cc1,n,n,x,n,n
O=C(NCCN1CCN(c2cccc(Cl)c2)CC1)Nc1ccccc1C(F)(F)F,n,n,x,-43,n
O=[S+]([O-])(c1ccc2c(c1)OCCO2)N1CCN([S+](=O)([O-])c2ccc(F)cc2Br)CC1,x,n,x,n,n
O=C(C1CC1)N1CCc2cc(Br)cc(S(=O)(=O)Nc3ccc(C(F)(F)F)cc3)c21,n,n,x,n,n
COc1ccc(OCc2nnc(SCC(=O)NNC(=O)c3ccc(C)cc3)n2C)cc1,n,n,-118,n,n
Cc1cccc(NC(=S)N/C(=N/S(=O)(=O)c2ccccc2)c2ccccc2)c1,n,n,-60.7!,n,n
CSc1ccccc1NC(=O)CN(C)CC(=O)NCC(=O)Nc1ccc(F)cc1,n,n,-50,n,n
CCC(=O)c1ccc2c(c1)N(CCCN1CCN(CCO)CC1)c1ccccc1S2,n,x,x,x,x
CC(C)Sc1ncc(Cl)c(C(=O)Nc2nc3ccc(S(C)(=O)=O)cc3s2)n1,n,n,x,n,n
COc1ccc(/C=C/C(=O)Nc2cc(C)nn2-c2nc3ccccc3[nH]2)cc1,n,n,n,-41,n
COc1cccc(N2CCN(C(=O)CN3CCSc4ccccc43)CC2)c1,n,n,x,n,n
COC(=O)C1=C(C)N(Cc2ccccc2)C(=NCC2CC2)N[C@H]1c1ccc(Br)cc1,x,n,x,-80,n
CCOC(=O)c1ccccc1NC(=O)CCc1c(C)nc2ncnn2c1C,n,n,x,n,n
CCC1(CC)NC(=S)N(Nc2ccccc2)C1=O,n,n,n,-33,n
O=c1c2[nH]c3ccccc3c2ncn1CCC1=CCCCC1,n,n,n,n,n
CCCn1c(CN(C)Cc2ccccc2)nc2c1c(=O)n(C)c(=O)n2C,n,n,n,-43,n
CCOc1ccccc1NC(=O)C(=O)c1cc(C)n(-c2cccc(C)c2C)c1C,n,n,x,n,n
Cc1ccc(C(C)C)cc1OCC(=O)N/N=C/c1ccc2c(c1)OCCO2,48,n,n,n,n
Cn1c(SCC(=O)NCc2ccco2)nnc1-c1ccccc1,n,n,u,-53,n
COc1ccc(Cl)cc1NC(=O)c1cc(S(=O)(=O)N(C)Cc2ccccc2)ccc1F,n,n,x,n,n
SMILES,D3 ag,D1 PAM,D3 antag,D1 antag,D1 ag
COc1ccc(CNC(=O)Cn2nc([N+](=O)[O-])cc2C)cc1,n,n,n,n,n
C(=N\Nc1nc2ccccc2[nH]1)/c1c[nH]c2ccccc12,47,n,n,n,n
COc1ccc(N2CCN(C(=O)c3ccc(-c4nc(COc5ccccc5)c(C)o4)cc3)CC2)cc1,n,n,x,n,n
O=C(COC(=O)CC1CCCC1)Nc1cccc(F)c1,n,n,n,-31,n
Brc1ccc(CN2CCN(Cc3c[nH]c4ccccc34)CC2)cc1,n,n,-64,n,n
CC(=O)Nc1ccc(NC(=O)C(C)OC(=O)CNS(=O)(=O)/C=C/c2ccc(C)cc2)cc1 (configuration not stated),n,n,-54,n,n
COc1cc2c(cc1OC)CN(Cc1ccc(C)cc1)CC2,n,n,-80.0,n,n
COc1ccccc1NC(=S)NNC(=O)c1ccccc1,n,x,-72,x,x
COc1nc(-c2ccccc2)cc(-c2ccc(OC)c(OC)c2)n1,98.3,n,n,n,n
Oc1ccccc1CNc1ccc(Br)cn1,n,n,n,n,n
CC(=O)Nc1ccc(NC(=O)C2CC(=O)N(c3ccc(Cl)cc3)C2)cc1 (configuration not stated),n,n,n,n,n
Cc1cccc(-n2c(=O)c3c4c(sc3n3cnnc23)CCCC4)c1,n,n,x,n,n
COc1ccccc1/C=C/C=C1\Oc2c(ccc(O)c2CN(C)C)C1=O,n,n,u,n,103.3
COc1ccc(/C=C/C(=O)Nc2cccc(C(C)=O)c2)cc1,n,n,n,-40,n
O=C(NNc1ncc(C(F)(F)F)cc1Cl)c1c(Cl)cccc1Cl,n,n,-70,n,n
O=S(=O)(c1ccc(NC(=S)N2CCN(c3ccccc3F)CC2)cc1)N1CCOCC1,n,n,n,-31,n
O=S(=O)(c1ccc2c(c1)OCCO2)N1CCN(Cc2ccc3c(c2)OCO3)CC1,n,n,-50.4,n,n
CCOC(=O)N1CCC(c2cc(=O)n3[nH]cc(C(=O)OC)c3n2)CC1,n,n,n,n,n
COc1cc(C(=O)N/N=C/c2ccc(OC)c(CN3CCN(c4ccc(F)cc4)CC3)c2)ccc1O,n,n,-75,n,n
CCOC(=O)c1ccc(NC(=O)c2c(NCc3cccs3)sc3c2CCCCC3)cc1,n,n,x,n,n
Cc1ccc(NC(=O)CSc2nc(-c3cccs3)nc3cc(=O)[nH]n23)cc1C,n,n,x,n,n
CC(=O)c1c(C)[nH]c(C(=O)NNC(=O)c2ccc(Br)cc2)c1C,n,x,n,x,x
Nc1[nH]c2cc([N+](=O)[O-])ccc2c1-c1ccccn1,n,n,n,n,65.3
CC(C)(C)OC(=O)NCc1ccc(CNC(=O)c2[nH]cnc2C(=O)N[C@@H](Cc2ccccc2)C(=O)OCc2ccccc2)cc1,n,n,n,n,n
O=C(NCCN1CCOCC1)c1ccccc1N1C(=O)[C@@H]2Cc3c([nH]c4ccccc34)C(c3ccccc3)N2C1=O (some centres not stated),n,n,n,n,n
SMILES,D3 ag,D1 PAM,D3 antag,D1 antag,D1 ag
Cc1cc(NC(=O)c2ccccc2)n(C(C)(C)C)n1,n,n,n,-33.3,n
COc1ccc(-c2nc(CCNC(=O)Cc3ccc(F)cc3)cs2)cc1,n,n,x,n,n
COc1ccc(OCC(=O)NC(Cc2c[nH]c3ccccc23)C(=O)O)cc1 (configuration not stated),n,n,x,n,n
COc1ccc(CNc2nc3c(-c4ccc(C)cc4)nnn3c3ccccc23)cc1,n,n,x,-34,n
Cc1ccc2c(c1)N(C(=O)Nc1cccc3c1CCCC3)CCO2,n,n,x,n,n
O=C(CCS(=O)(=O)c1ccccc1)N1CCCc2ccccc21,n,n,n,n,n
Nc1c(-c2ccc(Cl)cc2)cnn1C1CCS(=O)(=O)C1 (configuration not stated),n,n,n,-30,n
